# Bioassay records (PubChem BioAssay)
# Compounds with a hit are over-represented: about 2.6% of the library has one in this group of screens.
# Cruzain inh noDet: blocks cruzain activity in detergent-free assay; AID 1476; actives 2.3% (n = 200,000); purified cruzain, Z-FR-AMC fluorescence, no detergent; Potency, µM, inactives show max response, negative = inhibition, most hits filed as inhibitors; P25779;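 also: plate controls were enzyme without inhibitor for no effect and buffer without enzyme for full effect; nearly all actives have a fitted effect of over 40% in size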
# Target sequence (P25779 123-467 limits assumed): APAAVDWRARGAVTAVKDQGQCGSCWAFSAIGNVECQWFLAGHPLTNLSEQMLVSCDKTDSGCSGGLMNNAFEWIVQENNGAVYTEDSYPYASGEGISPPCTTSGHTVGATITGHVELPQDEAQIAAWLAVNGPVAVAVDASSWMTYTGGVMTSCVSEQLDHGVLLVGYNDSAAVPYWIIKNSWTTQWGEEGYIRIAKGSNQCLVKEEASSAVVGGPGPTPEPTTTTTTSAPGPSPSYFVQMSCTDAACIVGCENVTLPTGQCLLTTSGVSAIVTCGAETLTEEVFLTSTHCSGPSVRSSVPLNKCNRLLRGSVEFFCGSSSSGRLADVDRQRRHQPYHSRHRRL
#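 Detergent-free condition (0.00005% Triton X-100) in acetate buffer pH 5.5 with DTT. 1.5 nM enzyme and compound were pre-mixed 15 min, then 2 uM Z-FR-AMC substrate added; reaction progress from fluorescence change between first and third reads (60 s).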
# Cruzain inh Det: inhibitors of Trypanosoma cruzi cruzain with detergent; Potency, µM, for the others: max response, negative = inhibition, most hits filed as inhibitors; P25779; actives 0.43% (n = 200,000); AID 1478; purified cruzain, Z-FR-AMC fluorescence, 0.01% Triton;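 also: plate controls were neutral wells for no effect and buffer without enzyme for full effect; nearly all actives have a fitted effect of over 40% in size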
#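 15 min RT preincubation of 1.5 nM cruzain with compound, then 2 uM Z-FR-AMC added; kinetic AMC fluorescence, 60 s delta. Triton X-100 0.01%, pH 5.5.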
# * marks the source's active call; other numbers are inactive results; ? = inconclusive. Calls follow the shape of the dose curve; as a rule, active = well fitted curve in the direction sought with a large enough effect; inconclusive = small, poorly fitted or top-dose-only effect, or another doubt; inactive = no such curve, though single readings can be large; an effect the other way counts as inactive or inconclusive. Potency is read from the fitted curve at half-maximal effect.
SMILES,Cruzain inh noDet,Cruzain inh Det
O=C(Oc1ccc(/C=N/NC(=O)c2ccccc2O)cc1)c1ccccc1,-18%,-10%
Cc1cc(NC(=O)COC(=O)C(Cc2ccccc2)NC(=O)c2ccco2)no1 (stereo unspecified),25µM*,28µM*
NC(=O)c1c(NC(=O)c2ccc(S(=O)(=O)N3CCOCC3)cc2)sc2c1CCCCC2,?,-4%
Cc1cc2ccccc2n1CCNC(=O)C1CCCCC1,0%,-4%
CC(=O)Nc1nc(C)c(-c2csc(Nc3cccc([N+](=O)[O-])c3)n2)s1,-18%,-7%
Cc1ccccc1NC(=O)Cn1cnc2c1c(=O)n(C)c(=O)n2C,14%,5%
COc1ccc(-c2cc(=O)oc3c4c(ccc23)OCN(Cc2ccccc2)C4)cc1,25µM*,-25%
COC(=O)c1c(NC(=O)c2ccc(S(=O)(=O)N3CCCCC3)cc2)sc2c1CCN(C)C2,-3%,-4%
Cn1c(=O)n(C)c2cc(N3CCOCC3)c(NS(=O)(=O)c3cccc(C#N)c3)cc21,3%,-1%
COc1ccc2c(c1)c(CC(=O)Nc1cc(C)ccc1C)c(C)n2C(=O)c1ccc(Cl)cc1,13µM*,-5%
CCOc1ccc(OCC)c(Nc2ccc3cc(S(=O)(=O)N4CCCC4)ccc3n2)c1,-16%,0%
COc1ccc(-c2cc3ccccc3oc2=O)cc1NC(=O)c1cccnc1,?,-7%
COC(=O)C/C=C/[C@@H](C)[C@@H](Cc1ccccc1Br)OC,-2%,1%
CCCC(=O)Nc1nc(C)c(-c2csc(Nc3ccccc3OC)n2)s1,-23%,-2%
Cc1ccc2oc(-c3ccccc3C(=O)O)cc(=O)c2c1,-13%,-3%
OCCCc1nc2ccccc2n1CCOc1ccccc1,-10%,2%
O=C(NCc1ccc(Cl)cc1)c1ccc(Cn2cc(C(F)(F)F)ccc2=O)cc1,5%,-8%
O=C(CCc1ccc(S(=O)(=O)N2CCCCC2)cc1)c1nnc(-c2ccccc2)o1,25µM*,-3%
CCn1c(C)cc(/C=C2\NC(=O)N(CC(=O)Nc3cccc(C)c3)C2=O)c1C,?,1%
Nn1cnnc1N/N=C\c1ccc(-c2ccccc2[N+](=O)[O-])o1,-7%,20µM*
COc1ccc(C2CC(c3cccs3)=NN2c2ccc(C=O)cc2)cc1 (stereo unspecified),?,-4%
CCOC(=O)c1[nH]c2ccc(F)cc2c1NC(=O)Nc1ccccc1OC,7.9µM*,1%
CCc1ccc(NCc2cc3cc4c(cc3n(CC(=O)Nc3ccc(OC)cc3)c2=O)OCO4)cc1,2%,-3%
COc1cccc(NC(=O)Cn2cc(C#N)c3ccccc32)c1,1%,-4%
CC(C)Sc1nc(SCC(=O)NCc2ccco2)c2c3c(sc2n1)COC(C)(C)C3,25µM*,25µM*
SMILES,Cruzain inh noDet,Cruzain inh Det
Cc1cccc(Nc2ncc3c(n2)CC(C)CC3=O)c1 (stereo unspecified),2%,-7%
Cc1ccc(S(=O)(=O)c2cn(CC(=O)Nc3cccc(Cl)c3)c3ccccc3c2=O)cc1,32µM*,-2%
O=C1OCCN1C(=O)[C@H]1[C@H](c2ccc([N+](=O)[O-])cc2)C(c2ccccc2)=NN1c1ccc(Br)cc1,14µM*,-3%
NC1=NC(=O)/C(=C\C=C\c2ccccc2)S1,?,3%
COc1ccccc1/C=N/NC(=O)c1ccccc1NS(=O)(=O)c1ccc(C)cc1,-1%,-8%
CC(=O)CCOC1CCCCO1 (stereo unspecified),1%,7%
O=C(NCCCO)Nc1ccc2nc(-c3ccco3)c(-c3ccco3)nc2c1,7.9µM*,13µM*
Cc1cccc(OCCn2cc(/C=N/NC(=O)c3ccncc3)c3ccccc32)c1,?,-8%
CCC(C)C(=O)Nc1nc(C)c(-c2csc(Nc3ccc(Cl)cc3)n2)s1 (stereo unspecified),4µM*,0%
CCc1ccc(NC(=O)C2CCCN2S(=O)(=O)c2cccc3nsnc23)cc1 (stereo unspecified),-9%,-2%
Clc1ccccc1Cn1nnc2c(N3CCCC3)ncnc21,-15%,-5%
Nc1c(C(=O)NCC2CCCO2)sc2nc3c(c(-c4ccco4)c12)CC/C3=C\c1ccco1 (stereo unspecified),-4%,28µM*
CCc1nc2sc3ccccc3c(=O)c2c(=O)n1Cc1ccco1,-28%,-14%
CC1(C)O[C@H]2[C@@H](O1)[C@@H](On1nnc3ccc(Cl)cc31)O[C@@H]2[C@@H]1COC(C)(C)O1,1%,-1%
COc1ccc(-c2nc(C)sc2CC(=O)O)cc1,10%,4%
COCCOC(=O)c1c(N)n(Cc2ccco2)c2nc3ccccc3nc12,0%,-5%
Cc1ccc(CNC(=O)/C=C/c2ccccc2Cl)cc1,-2%,0%
Cc1cccc(NC(=O)c2nc[nH]c2C(=O)Nc2ccccc2[N+](=O)[O-])c1,10µM*,-1%
CCCCN(CC)CCCNC(=O)c1cc2c(=O)[nH]c3ccccc3c2n1C,-21%,-13%
CCOC(=O)C1=C([Si](C)(C)C)c2ccccc2N(S(=O)(=O)C(F)(F)F)C1C(=O)OCC (stereo unspecified),18%,-1%
Cc1ccnc(N/C=C(\C#N)c2nc(-c3cccc(Br)c3)cs2)c1,25µM*,?
O=[N+]([O-])c1cccc(Cl)c1Cl,6%,-4%
O=C(O)CCCC/C=C\C[C@@H](O)/C=C/C=C/C=C\[C@@H](O)CCCC(=O)O,4µM*,13µM*
COc1cccc(CNC(=O)N2CCc3c(sc4c3CCCC4)C2c2ccc(F)cc2)c1 (stereo unspecified),6.3µM*,-2%
Cc1cc(C(=O)CSc2nnnn2C)c(C)n1CCc1ccc(F)cc1,25µM*,6%
SMILES,Cruzain inh noDet,Cruzain inh Det
O=C(COC(=O)CNC(=O)c1ccccc1Cl)Nc1ncc(C(F)(F)F)cc1Cl,1.3µM*,1.6µM*
COc1ccc(-c2cc(C(=O)Oc3cccc(C)c3)c3cc(C)ccc3n2)cc1,1%,-3%
N/C(Cc1ccc(Cl)cc1)=N\OC(=O)c1cccc2ccccc12,0%,-3%
O=C(O)CCC[C@H](O)\C=C/C=C/C=C/[C@H](O)C/C=C\CCCCCO,-10%,5%
CCC(=O)Nc1ccc(-c2csc(NNC(C)=O)n2)cc1,-9%,-4%
O=C(N/N=C/C=C/c1ccccc1[N+](=O)[O-])c1cc(-c2ccccc2)n[nH]1,25µM*,-18%
NC(N)=N/N=C(/c1ccccc1)c1ccc(O)cc1O,-5%,-3%
COc1cc2[nH]c(=O)n(CCCC(=O)N3CC=C(c4ccccc4)CC3)c(=O)c2cc1OC,?,-7%
COc1ccc(-c2cc(C(F)(F)F)nc(N3CCCCCC3)n2)cc1,6%,-1%
COCOc1c2c(c(OCOC)c3c(OCOC)cccc13)/C(=N/NS(C)(=O)=O)C1=C2CCCC1,-8%,2%
O=C(COc1ccc(/C=N/NC(=O)c2cc3ccccc3o2)cc1Br)Nc1ccccc1,10µM*,25µM*
COc1cccc(/C=C/c2nc(C#N)c(NCCN(C)C)o2)c1,20µM*,25µM*
CCOc1ccc(NC(=O)c2ccc3c(c2)c(C)c(C)n3Cc2ccc(F)cc2)cc1,25µM*,2%
Cc1oc(-c2ccc(C(=O)NCc3ccccc3)cc2)nc1CS(=O)(=O)c1ccccc1,?,-6%
CCCN(CCC)C(=O)Cn1c(=O)n(CCCCCC(=O)Nc2ccccc2)c(=O)c2sccc21,0%,-3%
COCCCNC(=O)C1CCN(C(=O)c2ccc(-n3ccc4ccccc43)s2)CC1,?,-5%
Cc1ccc(Cl)cc1NC(c1ccc(F)cc1)c1nnc(-c2ccccc2)o1 (stereo unspecified),-18%,6%
